Bioassay records deposited in PubChem BioAssay by National Center for Advancing Translational Sciences (NCATS).
Most compounds without a hit are left out; they make up all but 1.9% or so of the library.
ClpP mod: qHTS Assay for Activators of ClpP | purified B. subtilis ClpP, FRET peptide cleavage, 20 min | Potency, µM (highest dose often 57.5 µM), inactives show at the highest dose activity change, negative = active | ATP-dependent Clp protease proteolytic subunit (Bacillus subtilis (strain 168)), P80244 | AID 651965, 2013 | actives 1.9% (n = 340,000); active means well fitted falling curve with a large enough effect; inconclusive means small, poorly fitted or top-dose-only effect; inactive means no such curve, though single readings can be large or run the other way; further: potency means the concentration at half of the fitted maximal effect; the source files actives as falling curves though it sought activators and does not explain the sign; nearly all actives have a fitted effect of over 65% in size
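ClpP 10 microg/mL final, pH 8 Tris/KCl buffer with BSA, glycerol, Tween-20; compound pinned in; FRET-FV substrate; RT 20 min; Ex320/Em430; ΔFRET vs ADEP 5.8 microM, DMSO, no enzyme.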
a7 integrin act: activators of alpha7 integrin expression for muscular dystrophy; alpha7betagal myoblasts, beta-gal FDG fluorescence, 48 h; Potency, µM (series often up to 38.3 µM), for inactives: top-dose activation, actives largely listed as activators; AID 624291; actives 0.064% (n = 350,000);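 further: potency means the concentration at half of the fitted maximal effect; 100% = response of the positive control SU9516; nearly all actives have a fitted effect of over 60% in size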
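Alpha7betagal+/- myoblasts (passage 13) were plated 16-24 hr, then exposed to compounds (1:260 dilution of DMSO stock) for 48 hours at 37C. After MPER lysis, β-galactosidase reporter activity was read as FDG fluorescence (ex 480/em 540) after 30 minutes.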
Pin1 inh: human Pin1 inhibition; actives 0.009% (n = 390,000); Pin1 FP peptide displacement, HiFluor488, 10 min; Potency, µM (series often up to 115 µM), for inactives: at the highest dose activity, negative = inhibition, actives largely listed as inhibitors; active means well fitted inhibition curve with a large enough effect in the polarisation, with a control signal flat, not every such curve was filed as active; inconclusive means small, poorly fitted or top-dose-only effect, or effect the other way, or a change in a side signal; inactive means no such curve, though single readings can be large or run the other way; the % refers to the polarisation; further: potency means the concentration at half of the fitted maximal effect; on the % scale 0 is the no-effect control and ±100 the full control effect
Target sequence (Q13526 whole entry, looked up): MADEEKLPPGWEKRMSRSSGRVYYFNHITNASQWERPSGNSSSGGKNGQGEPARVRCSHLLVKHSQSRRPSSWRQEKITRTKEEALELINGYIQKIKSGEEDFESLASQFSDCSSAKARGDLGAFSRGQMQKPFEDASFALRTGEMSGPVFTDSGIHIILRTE
USP2a block: blocks human ubiquitin-specific protease USP2a | O75604 | USP2 core, Ub-CHOP2 coupled fluorogenic reporter, 485/531 | Potency, µM (series often up to 38.3 µM), without a hit: at the highest dose activity change, negative = inhibition, actives largely listed as inhibitors | actives 0.01% (n = 330,000);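 further: potency means the concentration at half of the fitted maximal effect; plate controls were DMSO wells for no effect and full inhibition by NEM control for full effect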
Target sequence (O75604 whole entry, looked up): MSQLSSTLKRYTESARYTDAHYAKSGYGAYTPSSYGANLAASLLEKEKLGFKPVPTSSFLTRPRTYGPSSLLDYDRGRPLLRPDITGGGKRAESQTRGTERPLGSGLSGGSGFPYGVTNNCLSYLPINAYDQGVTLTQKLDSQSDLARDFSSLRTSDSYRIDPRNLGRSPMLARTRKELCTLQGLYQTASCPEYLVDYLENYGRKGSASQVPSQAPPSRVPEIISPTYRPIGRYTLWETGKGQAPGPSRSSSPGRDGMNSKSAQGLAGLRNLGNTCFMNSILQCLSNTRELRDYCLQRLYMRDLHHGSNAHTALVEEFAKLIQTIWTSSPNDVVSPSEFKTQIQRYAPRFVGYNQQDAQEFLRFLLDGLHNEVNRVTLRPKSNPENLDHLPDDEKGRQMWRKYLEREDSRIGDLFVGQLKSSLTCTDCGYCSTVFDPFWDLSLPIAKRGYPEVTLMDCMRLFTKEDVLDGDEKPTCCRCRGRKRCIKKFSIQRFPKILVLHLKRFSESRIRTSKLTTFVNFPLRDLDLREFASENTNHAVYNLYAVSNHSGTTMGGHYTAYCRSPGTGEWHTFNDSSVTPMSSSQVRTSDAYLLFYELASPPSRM
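Deubiquitinase activity read as fluorescence (485/531 nm) after Ub-CHOP2 cleavage activates the enterokinase reporter on its substrate; USP2 core 10nM, Ub-CHOP2 and substrate 25nM each, 30min compound preincubation then 60min RT; data normalized to NEM, curves fitted.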
IL-2 act: IL-2 activation | actives 0.065% (n = 360,000) | IL-2 activation reporter assay, cell-based qHTS; stimulated with anti-CD3/CD4/CD28 beads; in transgenic mouse T cells | activation, % (series mostly up to about 46 µM); in the data active means activation above about 50%; inconclusive means mostly about 30% to 49%; further: 0% is about no effect
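Unstimulated transgenic mouse T cells; 60-min compound exposure; bead-based TCR/CD4/CD28 stimulation; 18 h culture, 37 degrees C; dual fluorescence (EGFP, DsRed) plate cytometry.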
PKM2 activator: increases activity of human pyruvate kinase M2; P14618; Potency, µM (top dose mostly 57.5 µM), for inactives: at the top dose activation, hits mostly activators; actives 0.34% (n = 260,000); purified PKM2, Kinase-Glo ATP luminescence, activation; response scale: 0% is enzyme alone, no compound; further: potency means the concentration at half of the fitted maximal effect; on the % scale 0 is the no-effect control and ±100 the full control effect; nearly all actives have a fitted effect of over 55% in size
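Kinase-Glo luminescence reports ATP generated from ADP (0.1 mM) and PEP (0.5 mM) by purified hPK-M2 after 1 h at room temperature, pH 7.2 imidazole buffer; intermediate enzyme activity allows detecting inhibitors and activators.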
* marks the source's active call; other numbers are inactive results; ? = inconclusive; · = no result given; [ ] = remark or other dose. Unless noted, the call rests on the fitted dose curve; in most records, active means well fitted curve in the direction sought with a large enough effect; inconclusive means small, poorly fitted or top-dose-only effect, or another doubt; inactive means no such curve, though single readings can be large; an effect the other way counts as inactive or inconclusive.

SMILES	ClpP mod	a7 integrin act	Pin1 inh	USP2a block	IL-2 act	PKM2 activator
Cc1ccc2cccc(NC(=O)c3ccc(-c4cc(Cl)ccc4Cl)o3)c2n1	-18.4%	·	-2.2%	·	·	·
COc1ccc(S(=O)(=O)N2CCN(Cc3ccccc3OC)CC2)cc1	1.2%	-16.8%	·	·	-2.0	·
CCCc1nc(N2CCCC2)c(C#N)c2c1CCCC2	31.6µM*	4.1%	-5.7%	1.4%	-2.4	-2.5%
COc1ccc2cc(C(=O)N3CCN(Cc4ccc5c(c4)OCO5)CC3)[nH]c2c1	-5.6%	-45.1%	-9.2%	-1.1%	-3.5	·
O=C(CSc1ccccc1)N1CCN(S(=O)(=O)c2cccs2)CC1	-2.6%	-5.2%	-7.0%	0.7%	0.4	1.12µM*
COc1ccc(C(=O)N(Cc2cccs2)Cc2cccs2)c(O)c1	·	·	-6.4%	·	·	·
COc1ccc(OC)c(CNC(=O)c2ccc3nc(C(C)C)oc3c2)c1	31.6µM*	·	-2.6%	·	·	·
CC(=O)N(C(C)=O)c1nc(-c2ccccc2)cn1/N=C/c1ccccc1	31.6µM*	-22.6%	1.0%	1.8%	-0.9	0.1%
Cc1cccc(NS(=O)(=O)c2ccc3c(c2)CCC(=O)N3)c1	·	-7.7%	-11.0%	-1.5%	-0.1	3.98µM*
CCCc1nc(NCc2ccco2)c(C#N)c2c1COC(C)(C)C2	?	-13.2%	3.0%	-0.2%	1.3	5.8%
COCCn1c(N)c(Sc2ccc(C)cc2)c(=O)[nH]c1=O	0.2%	25.0%	?	2.0%	-3.2	·
CCCCNc1nc(C#N)nc(Nc2ccccc2)n1	·	·	-9.8%	·	·	·
CCOC(=O)CCCNC(=O)N1CCc2nc(COc3ccccc3)c3c(c2C1)CO[C@@H](C)C3	·	·	·	·	·	0.2%[11.5 µM]
COc1ccc(CN(Cc2ccccc2)C(C)=O)cc1COc1ccc(NC(C)=O)cc1	0.3%	·	-4.3%	·	·	·
O=C1c2ccccc2C2(c3ccccc3)N1CCN2C(=O)C(Cl)(Cl)Cl (stereo not given)	-1.3%	8.8%	-3.9%	4.2%	-4.1	·
CCOC(=O)N1CCN(C(=O)CCN2C(=O)/C(=C\c3ccc(OC)c(OC)c3)SC2=S)CC1	2.5%	-1.2%	·	·	93.4*	·
COc1ccc2oc(C(=O)OCC(=O)Nc3cc(S(=O)(=O)N4CCOCC4)ccc3OC)c(C)c2c1	10µM*	-5.1%	12.2%	-0.3%	0.7	·
COc1ccc(CNC(=O)/C=C/c2cc3c(cc2Br)OCO3)cc1	25.1µM*	11.3%	1.6%	0.0%	-1.8	1.0%
COc1ccc2oc(C(=O)Nc3nnc(C)s3)c(C)c2c1	28.2µM*	34.8%	?	0.5%	0.1	·
COc1ccc(Br)cc1CNC(=O)c1ccc2nc(C(C)C)oc2c1	5.2%	·	-12.8%	·	·	·
O=C(O)CNS(=O)(=O)c1ccc2c(c1)Cc1cc(S(=O)(=O)NCC(=O)O)ccc1-2	-1.4%	14.0%	-1.8%	4.9%	2.1	-0.2%
CN(C#N)c1nccc(-c2cccs2)n1	3.6%	11.2µM*	-2.6%	2.1%	1.7	-4.8%
CCOc1ccc(/C=C/c2ccc3ccccc3[n+]2C)cc1OCC	-2.8%	·	·	·	·	·
Cc1ccccc1Nc1nc(C#N)nc(NC2CCCC2)n1	·	·	5.2%	·	·	·
COc1cc(/C=C/C(=O)OCC(=O)Nc2nnc(-c3ccccc3)o2)cc(OC)c1OC	17.8µM*	5.3%	0.8%	2.8%	-4.2	·
SMILES	ClpP mod	a7 integrin act	Pin1 inh	USP2a block	IL-2 act	PKM2 activator
COC[C@@H]1CCCN1c1ccc2c(c1)O[C@@H](COCc1ccccc1)CN([C@@H](C)c1ccccc1)S2(=O)=O	14.1µM*	·	·	·	-1.0	·
OCCCc1nc2n(n1)C(c1ccccc1Cl)C=C(c1cccs1)N2 (stereo not given)	22.4µM*	7.9%[7.66 µM]	?	7.4%	3.3	-1.6%
COc1ccc2oc(C(=O)OCC(=O)NC3(C#N)CCCC3)c(C)c2c1	25.1µM*	6.0%	-2.2%	-0.4%	0.8	·
COc1cc(F)c(S(=O)(=O)N2CCCN(S(=O)(=O)c3ccc4c(c3)OCCO4)CC2)c(F)c1	·	·	18.0%	·	·	·
Cc1cc(N(C)C)c(C)cc1/C=C/c1ccnc2ccccc12	1.5%	·	·	·	·	·
O=C(NCCc1ccccc1)c1cc2ccccc2oc1=O	-18.8%	-2.4%	-3.3%	-2.3%	0.0	0.5%
Cc1cccc(NC(=O)c2cnc3sccn3c2=O)c1	?	1.2%	3.2%	2.0%	-2.0	-3.3%
Cc1cc2ccccc2cn1	-5.0%	·	·	·	·	·
Cc1c(-c2ccccc2Br)nc2ccccc2c1C(=O)O	-2.0%	-1.2%	-6.4%	·	1.0	·
COCc1ccc(-c2c(-c3ccc(OC)cc3)oc(=O)c3cc(OC)c(OC)cc23)cc1	31.6µM*	0.0%	5.9%	1.6%	1.6	·
CN(C)S(=O)(=O)c1ccc(Nc2nc(C3CC3)nc3c2nnn3Cc2ccccc2Cl)cc1	31.6µM*	0.0%	95.7%	3.7%	-0.3	4.0%
CCOC(=O)c1ccccc1NCN1C(=O)CSC1=O	28.2µM*	10.1%[7.66 µM]	24.0%	1.7%	-0.4	-17.3%
C=C1C=C(C)n2ncc(C(=O)Nc3cccc4cnccc34)c2N1	-8.2%	·	·	·	·	·
COc1cc2c(C#N)c(N3CCCCC3)nc(N)c2c(N)n1	28.2µM*	7.9%	21.8%	-23.3%	-0.3	5.2%
Cc1cc2c(s1)c1cnn(Cc3c(F)c(F)c(C)c(F)c3F)c(=O)c1n2C	·	·	3.6%	·	·	·
CCCCc1nc(N2CCOCC2)c(C#N)c2c1COC(C)(C)C2	28.2µM*	22.9%	-2.4%	-5.5%	1.2	12.6%
CCOc1cc2c(C#N)c(N3CCNCC3)nc(N)c2c(N)n1	35.5µM*	-27.2%	7.8%	9.3%	0.9	1.9%
COc1cccc(-n2c(=O)c3cc(OC)c(OC)cc3n(CC(=O)Nc3cc(C)[nH]n3)c2=O)c1	28.2µM*	9.9%	-2.2%	5.2%	-3.0	0.3%
CC(C)(C)NC(=O)c1nc2nc(-c3ccccc3)cc(C(F)(F)F)n2n1	28.2µM*	22.6%	3.8%	2.9%	-0.1	-2.5%
O=C(COC(=O)c1n[nH]c2ccccc12)NC(=O)NCc1ccco1	31.6µM*	-1.1%	13.3%	-0.5%	-1.8	-2.8%
CC(C)CN1CC(C)C(=O)NC1=S (stereo not given)	28.2µM*	-8.0%	-9.1%	·	-3.7	·
